Out of some 48,000 compounds screened, about 13,000 (27%) showed an effect of 50% or more. The list shows a part of the results.
These compounds were tested on Wolbachia pipientis (assay: Anti-Wolbachia Cell-Based Screen). Details: 5 µM.
Assay type: functional
Parameters: scale not given: in the data most compounds retested in dose-response had high values
In the case of `CC(CNC(=O)NCc1ccco1)CC1(C)OCCO1` (stereo not drawn), the “Percent Effect” value is reported as 3.835%. With `Cc1nn(C)c(C)c1NC(=O)CNc1ccc(F)c(C(F)(F)F)c1` the “Percent Effect” value was -4.336%. In the case of `COCc1nnn2c1CN(C(=O)c1ccnnc1)CCC2`, the “Percent Effect” value is reported as -7.41%. For `Cc1nc(CNC2CCN(Cc3ccccc3)C2)sc1C` (stereo not drawn), the “Percent Effect” value was -5.508%. In the case of `O=C1CCCc2cc(S(=O)(=O)NCc3ccccn3)ccc2N1`, the “Percent Effect” value is reported as -1.258%. With `Cc1n[nH]c(C2CN(CCNC3CCCCC3)CCO2)n1` (stereo not drawn) the “Percent Effect” value was 13.35%. For `CCN1CCn2c(C)cnc2C12CCN(C(=O)N(C)C)CC2.O=C(O)C(F)(F)F.O=C(O)C(F)(F)F`, the “Percent Effect” value was 107%. In the case of `COc1cc(CNC(=O)NCCCF)cc(Br)c1OC`, the “Percent Effect” value is reported as -2.867%. With `Cn1ccnc1-c1noc(NCc2ccc3c(c2)OCCO3)n1` the “Percent Effect” value was -0.6068%. With `CS(=O)(=O)CC(=O)N1C[C@@H]2CN(Cc3ccoc3)CCO[C@@H]2C1` the “Percent Effect” value was -2.254%. With `CNS(=O)(=O)c1ccccc1N1CCN(C(=O)NC(C)C)CC1` the “Percent Effect” value was -1.761%. `CN1C(=O)CCCC12CCCN(C(=O)c1cc(F)cc(F)c1)C2` (stereo not drawn) was tested, and the “Percent Effect” value was 108.3%. `CN1CCC(c2nnc(CN3CCCC3)n2C2CC2)CC1` was tested, and the “Percent Effect” value was 3.888%. With `CN(Cc1nccs1)C1CCN(c2ncccn2)CC1` the “Percent Effect” value was -5.116%. In the case of `COc1ccc(CN(CC2CCCO2)c2nc3c(s2)c(C)nn3C)cc1` (stereo not drawn), the “Percent Effect” value is reported as -25.43%. For `CCn1cc(S(=O)(=O)NC2CCCN(CCCc3ccccc3)C2)cn1` (stereo not drawn), the “Percent Effect” value was -6.071%. With `Cn1ccc(C(=O)NC2CCC23CCN(C(=O)c2cnccn2)CC3)c1` (stereo not drawn) the “Percent Effect” value was 13.19%. With `CC(=O)N1CCC(C(=O)N2CCC(=Cc3cccc(F)c3)CC2)CC1` the “Percent Effect” value was 0.4533%. `CC(=O)N1CCN(C(=O)CCCc2nc(C(C)C)no2)CC1` was tested, and the “Percent Effect” value was -8.538%. For `CC(NC(=O)N(C)Cc1ccncc1)c1cn(-c2ccccc2)nn1` (stereo not drawn), the “Percent Effect” value was -5.138%. For `Cc1noc(C)c1CN1CCOC2(CCCN(c3ccccn3)C2)C1` (stereo not drawn), the “Percent Effect” value was -3.1%. With `CN1C(=O)C(c2cccnc2)CC12CCN(Cc1nccs1)CC2` (stereo not drawn) the “Percent Effect” value was 106.4%. With `O=C(NCC1CC1)c1cc2c(s1)CCN2C(=O)c1ccc(F)cc1` the “Percent Effect” value was 95.26%. For `CCOCC1CN(C(=O)c2cccc(C)n2)Cc2cnn(C)c21` (stereo not drawn), the “Percent Effect” value was 129.5%. In the case of `CN(C)CCOc1ccccc1N1CCN(C(=O)C(C)(C)C#N)CC1`, the “Percent Effect” value is reported as 12.48%. With `CN(c1cccc2ccccc12)S(=O)(=O)c1cc(C(=O)O)cs1` the “Percent Effect” value was -12.64%. For `CC(C)CNc1nccc(-c2cnc3sc(Cl)cn3c2=O)n1`, the “Percent Effect” value was 98.56%. For `COc1ccc(NC(=O)Cn2nc(C)c(C)cc2=O)cc1OC`, the “Percent Effect” value was -16.79%. For `CCC(C)NC(=O)Cc1c(C)nc2c(c1C)c(=O)[nH]n2C` (stereo not drawn), the “Percent Effect” value was -5.261%. For `Cc1cc(NC(=O)CCN2CCCCC2Cn2cncn2)no1` (stereo not drawn), the “Percent Effect” value was 123.3%. In the case of `COc1ccc2nc3n(c2c1)[C@@H](CNC(=O)c1cncnc1)COC3`, the “Percent Effect” value is reported as -25.15%. With `COCc1csc(NC(=O)NCc2ccc(C)s2)n1` the “Percent Effect” value was 0.0103%. In the case of `Cc1nsc(N2CCN(C(=O)Nc3ccc4[nH]ccc4c3)CC2)n1`, the “Percent Effect” value is reported as 0.5995%. `O=C(c1ccccc1OCC1CC1)N1CCCC1Cn1cccn1` (stereo not drawn) was tested, and the “Percent Effect” value was 15.75%. `CN(C)C[C@H]1OC[C@@H]2CCN(C(=O)c3cccn3C)C[C@@H]21.O=C(O)C(F)(F)F` was tested, and the “Percent Effect” value was -2.348%. With `Cc1ccc(CN2CCc3nc(C(C)C)nc(O)c3CC2)s1` the “Percent Effect” value was 101.1%. `O=C(CCN1CCCC1C1CCCCC1)N1CCc2sccc2C1` (stereo not drawn) was tested, and the “Percent Effect” value was 3.149%. In the case of `Cc1ccsc1[C@@H]1CCN(C(=O)c2ccc(-c3cc[nH]n3)cc2)C[C@H]1O`, the “Percent Effect” value is reported as -2.8%. With `CN(Cc1cn2c(n1)CN(C(=O)C1CCOCC1)CC2)Cc1ccco1` the “Percent Effect” value was -9.912%. With `Cc1cccc(CNC2CC(=O)N(CCc3cccc(Cl)c3)C2)n1` (stereo not drawn) the “Percent Effect” value was 115.9%. In the case of `NC[C@H]1CC[C@H](C(NC(=O)c2ccccn2)c2ccccn2)CC1` (stereo partly drawn), the “Percent Effect” value is reported as -2.81%. For `CC(C)(C)Oc1ccncc1NCc1cscn1`, the “Percent Effect” value was -14.11%. `COc1c(C2CCCN2C(=O)c2ccnc(N(C)C)c2)c(C)nn1C` (stereo not drawn) was tested, and the “Percent Effect” value was 3.661%. `Cc1csc(Nc2nccnc2C2CCCN2CC(N)=O)n1` (stereo not drawn) was tested, and the “Percent Effect” value was 113.4%. With `O=C(c1ccon1)N1CCc2ncnc(NCc3cccnc3)c2CC1` the “Percent Effect” value was -8.818%. With `Cc1ccc(C(=O)N2C[C@@H]3CN(c4ncccn4)C[C@@H]3C2)cc1` the “Percent Effect” value was 3.247%. For `CCn1ccc(NC(=O)CN2C(=O)CC(C)(C)c3ccccc32)n1`, the “Percent Effect” value was 127.7%. With `Cn1c(N)nnc1SCC1OCCc2ccccc21` (stereo not drawn) the “Percent Effect” value was -8.673%. With `COc1ccc(S(=O)(=O)NCCn2cnc(C)cc2=O)cc1C` the “Percent Effect” value was 93.11%. With `Cc1ccccc1C1(C(=O)N2CCOC(C)C2)CCOCC1` (stereo not drawn) the “Percent Effect” value was -22.89%. In the case of `c1ccc(CCCN2CC[C@H](c3nnc(-c4cccnc4)o3)C2)cc1`, the “Percent Effect” value is reported as 5.165%. With `O=C(CCNC(=O)C1CCCC1)NCc1ccccc1Cn1cncn1` the “Percent Effect” value was 1.009%. With `CCn1ncc2c1CN(C(=O)c1cc(C)oc1C)CC2COC.O=C(O)C(F)(F)F` (stereo not drawn) the “Percent Effect” value was -2.484%. `Cc1ccc(C(=O)N2CCc3ncnc(C)c3CC2)cc1F` was tested, and the “Percent Effect” value was 4.805%. `Nc1nccc(C2CCCN2CCc2ccccc2)n1` (stereo not drawn) was tested, and the “Percent Effect” value was 168.1%. With `Cc1nc2c(c(NC(C)C)n1)CCN(Cc1cccnc1)CC2.O=C(O)C(F)(F)F.O=C(O)C(F)(F)F` the “Percent Effect” value was -13.98%. With `N[C@@H]1CC[C@@H](Nc2nccc(CCC(F)(F)F)n2)C1` the “Percent Effect” value was -1.257%. For `Cn1ccc(NC2CCN(C3CC3)C2=O)n1` (stereo not drawn), the “Percent Effect” value was -4.974%. With `N#Cc1ccccc1CN1CCc2sccc2C1` the “Percent Effect” value was -11.84%. With `Cc1ccc(CN2C[C@H](OCC3CCN(C)CC3)[C@H]3COC[C@H]32)o1` the “Percent Effect” value was 110.9%. With `COCC(=O)N1CCN(C(=O)c2cccs2)[C@@H](C(=O)OC)C1` the “Percent Effect” value was -3.923%. For `CN1CCN(C(=O)N2CC[C@@](O)(c3ccccc3)[C@H]3CCCC[C@@H]32)CC1`, the “Percent Effect” value was -18.77%. For `CN(C)C(=O)N[C@H]1CN(C2CCOCC2)[C@@H]2CCCO[C@H]12.O=C(O)C(F)(F)F`, the “Percent Effect” value was 16.52%. With `CC(NC(=O)c1cc(C(C)C)[nH]n1)C(=O)Nc1ccccc1` (stereo not drawn) the “Percent Effect” value was -6.667%. For `CCC(C)n1cnc(S(=O)(=O)N(Cc2cccnc2)C(C)C)c1` (stereo not drawn), the “Percent Effect” value was 3.048%. For `CN(C)CCC1CCN(Cc2ccn(C)c(=O)c2)CC1`, the “Percent Effect” value was 112.8%. In the case of `CC(C(=O)N1CCCC1)n1nc(-c2cccs2)cc(N)c1=O` (stereo not drawn), the “Percent Effect” value is reported as 96.9%. `Cc1nc(C)n(CC2CCCN2Cc2cnc(C)s2)n1` (stereo not drawn) was tested, and the “Percent Effect” value was -0.1768%. `CCN(CCc1nccs1)C(=O)c1ccco1` was tested, and the “Percent Effect” value was -4.795%. `Cl.Cn1ncc2c1CCCC2NCc1cc(Br)cs1` (stereo not drawn) was tested, and the “Percent Effect” value was 7.416%. `CCn1nccc1CNC(=O)C(C)n1cc2c(n1)c(C)nn2C` (stereo not drawn) was tested, and the “Percent Effect” value was 13.18%. In the case of `O=C(NCCn1cccc1)C1CCCN(C2CCCC2)C1` (stereo not drawn), the “Percent Effect” value is reported as -8.525%. In the case of `CCc1ccccc1CNC(=O)CNCC(F)(F)F`, the “Percent Effect” value is reported as -0.7333%. With `CC(C)(C)NC(=O)C1CSCN1S(=O)(=O)c1ccccc1S(C)(=O)=O` (stereo not drawn) the “Percent Effect” value was 4.107%. For `Cc1nc(C)n(CC(C)C(=O)N2CCCN(C3CCCC3)CC2)n1` (stereo not drawn), the “Percent Effect” value was -15.63%. With `CCCOC(C)Cn1ccc2[nH]c(=O)c(C#N)cc2c1=O` (stereo not drawn) the “Percent Effect” value was -62.19%. `Cc1cnn(CC2CCCN2Cc2nnc(C)o2)c1` (stereo not drawn) was tested, and the “Percent Effect” value was 108.8%. `Cc1cnc2n(c1=O)CC(C(=O)Nc1cccc3cccnc13)CS2` (stereo not drawn) was tested, and the “Percent Effect” value was 0.1912%. With `CC(C)C(NC(=O)NCc1cccnc1N(C)C)c1cccs1` (stereo not drawn) the “Percent Effect” value was 97.46%. `COc1ccc(F)cc1C(=O)N1C[C@H]2CC[C@@H]1CN(c1ncccn1)C2` was tested, and the “Percent Effect” value was 11.2%. With `CCCC(=O)N(CCN1CCOCC1)c1nc2c(OC)ccc(C)c2s1.Cl` the “Percent Effect” value was 15.71%. For `CC(Oc1cccc(Cl)c1)C(=O)Nc1cnn(CCN(C)C)c1` (stereo not drawn), the “Percent Effect” value was -6.613%. In the case of `Cc1c(CN2CCc3nc4sccc4c(=O)n3CC2)cnn1C.Cl`, the “Percent Effect” value is reported as 100.5%. In the case of `Cc1cnn(CCNC(C)C(=O)Nc2ccc(Cl)cn2)c1` (stereo not drawn), the “Percent Effect” value is reported as -21.66%. In the case of `CN1CCC2(CC1)CN(C(=O)c1onc3ccccc13)CCCN2C`, the “Percent Effect” value is reported as 72.92%. `COc1cc(CCO)c(OC)c2c1OCO2` was tested, and the “Percent Effect” value was -4.361%. `CC(C)(C)c1noc(CN2CCCC(CNS(N)(=O)=O)C2)n1` (stereo not drawn) was tested, and the “Percent Effect” value was -0.7485%. With `COC(=O)c1cc(NC(=O)NCC2CCS(=O)(=O)C2)ccc1Cl` (stereo not drawn) the “Percent Effect” value was -31.29%. `COc1ncnc(N)c1CNCc1ccccc1-n1cccn1` was tested, and the “Percent Effect” value was 108.1%. In the case of `N#Cc1ccsc1N1CCC(Sc2ccncc2)C1=O` (stereo not drawn), the “Percent Effect” value is reported as 81.54%. `Cc1nc(C)c(-c2ccn(CC(=O)Nc3cnn(C)n3)n2)s1` was tested, and the “Percent Effect” value was -4.351%. `Cc1noc([C@@H]2C[C@H](NC(=O)C3CCCCC3)CN2C)n1` was tested, and the “Percent Effect” value was -5.582%. For `c1cnc(NCc2n[nH]c3c2CCN(Cc2cccnc2)C3)nc1`, the “Percent Effect” value was -6.284%. With `Cn1cc(-c2csc(N3CCCCCC3)n2)cn1` the “Percent Effect” value was -2.114%. For `CCc1c(C(=O)N2CC(C)OC(C)(C)C2)cnn1-c1ccccn1` (stereo not drawn), the “Percent Effect” value was -9.37%. `CCCN(Cc1ccccn1)Cc1ccccc1OC` was tested, and the “Percent Effect” value was 8.723%. With `O=C(CCn1cccn1)NCCOc1ncc(Cl)cc1Cl` the “Percent Effect” value was 81.6%. With `Cc1cncc(C(=O)N2CCO[C@H]3[C@H](OCCN(C)C)CC[C@@H]32)c1.O=C(O)C(F)(F)F.O=C(O)C(F)(F)F` the “Percent Effect” value was 111.8%. In the case of `Nc1ncc(-c2cccc(NC(=O)[C@@H]3CCCCN3)c2)cn1`, the “Percent Effect” value is reported as 116.6%. In the case of `CCn1c(CC2CCN(C(=O)c3cc(CC(C)C)on3)CC2)n[nH]c1=O`, the “Percent Effect” value is reported as 3.496%. For `CCN1CCN(C[C@@H]2CN(c3ncc(Cl)cc3Cl)C[C@@H]2CO)CC1`, the “Percent Effect” value was -5.198%. For `CN(Cc1ccco1)C[C@H]1OC[C@@H]2CN(c3ncc(F)cn3)CC[C@@H]21.O=C(O)C(F)(F)F.O=C(O)C(F)(F)F`, the “Percent Effect” value was 81.17%. In the case of `Cc1ccc(N2N=C(C(=O)NCC3CC3)S(=O)(=O)c3cccnc32)cc1`, the “Percent Effect” value is reported as 113.2%. For `CSCCC1CC(=O)Nc2cc(O)c(C)cc21` (stereo not drawn), the “Percent Effect” value was 3.121%. For `CCCn1ncnc1C(C)NC(=O)C1CCN(CC(N)=O)CC1` (stereo not drawn), the “Percent Effect” value was -16.66%. In the case of `CC(=O)N(Cc1noc(C)n1)C1CCN(Cc2ccccc2C#N)C1` (stereo not drawn), the “Percent Effect” value is reported as -0.5328%. In the case of `CC(C)(NS(C)(=O)=O)c1nc(-c2ccc(F)c(F)c2)no1`, the “Percent Effect” value is reported as 108%. For `Cc1nc(CN(C)CC2CCCN2c2cccnn2)nc2ccccc12` (stereo not drawn), the “Percent Effect” value was 6.947%.
